Laboratory results reported in ChEMBL document CHEMBL3988442, “University of Dundee, Small-Polar-MMV Screening Library” (2021).

What follows are compounds tested against T1, Aspartate--tRNA(Asp/Asn) ligase (Mycobacterium tuberculosis (strain ATCC 25618 / H37Rv)) (UniProt P9WFW3) (assay: Assay for Asp RNA synthetase-1 from Mycobacterium tuberculosis). Conditions: 30 µM.
T1 sequence (whole entry): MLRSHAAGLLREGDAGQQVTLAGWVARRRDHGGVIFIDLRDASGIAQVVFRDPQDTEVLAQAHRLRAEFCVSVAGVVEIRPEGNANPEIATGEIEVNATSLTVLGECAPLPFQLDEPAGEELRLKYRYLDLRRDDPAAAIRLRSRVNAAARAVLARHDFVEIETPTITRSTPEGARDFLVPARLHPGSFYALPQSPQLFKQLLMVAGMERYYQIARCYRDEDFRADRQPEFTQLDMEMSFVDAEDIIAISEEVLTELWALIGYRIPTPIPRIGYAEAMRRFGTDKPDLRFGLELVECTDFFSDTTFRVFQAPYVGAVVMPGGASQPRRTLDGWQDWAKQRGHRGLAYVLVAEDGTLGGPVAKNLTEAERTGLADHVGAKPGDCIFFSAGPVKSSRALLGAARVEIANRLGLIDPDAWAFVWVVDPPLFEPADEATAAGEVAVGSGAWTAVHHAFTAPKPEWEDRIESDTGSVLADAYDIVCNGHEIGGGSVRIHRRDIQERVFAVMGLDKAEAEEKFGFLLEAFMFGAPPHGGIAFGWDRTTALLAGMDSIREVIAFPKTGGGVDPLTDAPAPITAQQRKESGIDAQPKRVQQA
Assay type: functional
Parameters: scale not given: direction of the effect not stated beside the values

Compound | Percent Effect
Cc1cccc(C)c1NC(=O)CCNC(=O)c1ccoc1 | -1.5%
CN(C)c1ncnc2c1CCN(CC1CCCC1)CC2 | -1.05%
COc1c(CNCc2ccc(C(=O)NC3CC3)cc2)c(C)nn1C | -3.68%
Cc1ccc(NC2CCN(C(=O)c3ccsc3)CC2)nn1 | -2.79%
O=C(NCc1ccc(-c2ccn[nH]2)cc1)N1CCC(N2CCCC2)C1 (stereo not given) | -3.65%
CCS(=O)(=O)Nc1ccn(Cc2cccc(Cl)c2)n1 | 4.7%
CC(C)(C)c1cnc(CN2CCC(c3ccnn3CCO)CC2)o1 | -2.6%
O=C(NCCCn1ccnc1)N1CCN(c2cccs2)CC1 | -0.0463%
COc1ccccc1CC(=O)NS(=O)(=O)c1cncc(Br)c1 | -6.19%
CNC(=O)N1C[C@H]2CC[C@@]3(N=C(c4ccccc4)NC3=O)[C@H]2C1 | 4.9%
Cc1cc(C)n(CCC(=O)N2CCC(c3nc(C(C)C)no3)CC2)n1 | 2.47%
N#Cc1ccc(OCCN2CCc3c(ncn3C3CC3)C2)cc1 | 1.24%
O=C(CN1CCc2c(ncn2C2CC2)C1)NC1CC1 | -0.0146%
CCOCC1CN(Cc2ccoc2)Cc2nn(CC3CC3)cc21 (stereo not given) | 6.32%
CCC1=N[C@@]2(CC[C@@H]3CN(Cc4ccccc4F)C[C@@H]32)C(=O)N1CC | 3.79%
CC1CCN(CCNC(=O)C2CCN(S(N)(=O)=O)CC2)CC1 | 1.78%
O=C([C@H]1COC[C@H]2CN(Cc3ccco3)C[C@H]21)N1CCCO1 | 6.23%
CC(C1CC1)N(C)C(=O)c1cnc(-c2ccc3c(c2)OCO3)s1 (stereo not given) | 3.36%
Cn1cc(CN2CC3(CCN(C(=O)c4ccoc4)C3)C2)cn1 | -2.07%
c1ccc(-n2ccnc2)c(CNCC2CNc3ccnn3C2)c1 (stereo not given) | -5.71%

Compound | Percent Effect
CN(C)CCN1CCCC12CCN(C(=O)c1cnccn1)CC2 | 1.96%
Cc1c(C2CCCN(C(=O)C3CC3)C2)n2c(nc1=O)CCC2 (stereo not given) | -0.253%
CC(=O)Nc1nc(C2CCN(CC(N)=O)CC2)cs1 | -7.79%
Cc1cc(C)n(C2CCCN(C(=O)C3=NN(C)C(=O)CC3)C2)n1 (stereo not given) | 0.706%
CNC(=O)N1CC[C@H]2N(C)CC[C@@]2(C(=O)Nc2ccccc2)CC1 | -8.12%
COc1ccc(C(=O)N(Cc2cnn(C)c2)C(C)C)cc1Br | -1.07%
Cc1nc(CCCNC(=O)C2CC(=O)N(C(C)(C)C)C2)sc1C (stereo not given) | -1.3%
CN(Cc1cn2ccccc2n1)C1CCCN(c2cccnn2)C1 (stereo not given) | 3.45%
c1cnc(-c2nc(CNCCn3cccn3)cs2)nc1 | -1.5%
CC(C)COC(C)C(=O)NCc1cc(F)cc(F)c1 (stereo not given) | -4.79%
COC(=O)C(C)(C)NC(=O)C1CC(=O)N(C2CCCC2)C1 (stereo not given) | 0.137%
CNCC(=O)N1CC(c2cc(Nc3ncccn3)nc(C)n2)C1 | -3.19%
CCC(=O)N1CCC2(CC1)c1nc[nH]c1CCN2S(C)(=O)=O | -2.17%
Cn1ncc2c(NCCOc3ccc(F)cc3)nc(C3CCCC3)nc21 | 2.47%
Cc1cccnc1CNCC1(O)CCCN(Cc2ccc(F)cc2)C1=O (stereo not given) | 0.386%
O=S(=O)(c1ccccc1)N1CCN(CCn2ccnc2)CC1 | -3.1%
COc1ccc(OC)c(C2C3=C(COC3=O)Nc3[nH]nc(C)c32)c1 (stereo not given) | -2.76%
Cc1cnn(CC2CCCN2Cc2coc(-c3cccs3)n2)c1 (stereo not given) | 1.41%
Cc1noc(C(C)C)c1C(=O)NCc1cccc(N(C)C)c1 | -3.25%
CCn1c(C)nnc1CN(C)C1CCN(CCn2cccn2)C1 (stereo not given) | 1.41%

Each compound was assayed against Shiga toxin 2 (Escherichia coli O157:H7) (UniProt P09385+P09386) (assay: E. coli 0.157:H7 Shiga Toxin SOP - stx2 screening assay). Conditions: 30 µM.
Assay type: functional
Parameters: scale not given: direction of the effect not stated beside the values

Compound | Percent Effect
Cc1cccc(C)c1NC(=O)CCNC(=O)c1ccoc1 | 15.3%
CN(C)c1ncnc2c1CCN(CC1CCCC1)CC2 | -5.38%
COc1c(CNCc2ccc(C(=O)NC3CC3)cc2)c(C)nn1C | -14.2%
Cc1ccc(NC2CCN(C(=O)c3ccsc3)CC2)nn1 | -2.79%
O=C(NCc1ccc(-c2ccn[nH]2)cc1)N1CCC(N2CCCC2)C1 (stereo not given) | 9.65%
CCS(=O)(=O)Nc1ccn(Cc2cccc(Cl)c2)n1 | -12.9%
CC(C)(C)c1cnc(CN2CCC(c3ccnn3CCO)CC2)o1 | -1.72%
O=C(NCCCn1ccnc1)N1CCN(c2cccs2)CC1 | -102%
COc1ccccc1CC(=O)NS(=O)(=O)c1cncc(Br)c1 | 10.1%
CNC(=O)N1C[C@H]2CC[C@@]3(N=C(c4ccccc4)NC3=O)[C@H]2C1 | -20.9%
Cc1cc(C)n(CCC(=O)N2CCC(c3nc(C(C)C)no3)CC2)n1 | -18.2%
N#Cc1ccc(OCCN2CCc3c(ncn3C3CC3)C2)cc1 | -40.3%
O=C(CN1CCc2c(ncn2C2CC2)C1)NC1CC1 | 5.91%
CCOCC1CN(Cc2ccoc2)Cc2nn(CC3CC3)cc21 (stereo not given) | -16.8%
CCC1=N[C@@]2(CC[C@@H]3CN(Cc4ccccc4F)C[C@@H]32)C(=O)N1CC | -13.9%
CC1CCN(CCNC(=O)C2CCN(S(N)(=O)=O)CC2)CC1 | 0.821%
O=C([C@H]1COC[C@H]2CN(Cc3ccco3)C[C@H]21)N1CCCO1 | -30.2%
CC(C1CC1)N(C)C(=O)c1cnc(-c2ccc3c(c2)OCO3)s1 (stereo not given) | -42.7%
Cn1cc(CN2CC3(CCN(C(=O)c4ccoc4)C3)C2)cn1 | -8.68%
c1ccc(-n2ccnc2)c(CNCC2CNc3ccnn3C2)c1 (stereo not given) | -13.1%

Compound | Percent Effect
CN(C)CCN1CCCC12CCN(C(=O)c1cnccn1)CC2 | 0.984%
Cc1c(C2CCCN(C(=O)C3CC3)C2)n2c(nc1=O)CCC2 (stereo not given) | 10.2%
CC(=O)Nc1nc(C2CCN(CC(N)=O)CC2)cs1 | -8.65%
Cc1cc(C)n(C2CCCN(C(=O)C3=NN(C)C(=O)CC3)C2)n1 (stereo not given) | 17.2%
CNC(=O)N1CC[C@H]2N(C)CC[C@@]2(C(=O)Nc2ccccc2)CC1 | 15.9%
COc1ccc(C(=O)N(Cc2cnn(C)c2)C(C)C)cc1Br | 5.59%
Cc1nc(CCCNC(=O)C2CC(=O)N(C(C)(C)C)C2)sc1C (stereo not given) | -11.5%
CN(Cc1cn2ccccc2n1)C1CCCN(c2cccnn2)C1 (stereo not given) | -72.8%
c1cnc(-c2nc(CNCCn3cccn3)cs2)nc1 | 5.58%
CC(C)COC(C)C(=O)NCc1cc(F)cc(F)c1 (stereo not given) | 27.6%
COC(=O)C(C)(C)NC(=O)C1CC(=O)N(C2CCCC2)C1 (stereo not given) | -3.28%
CNCC(=O)N1CC(c2cc(Nc3ncccn3)nc(C)n2)C1 | -3.14%
CCC(=O)N1CCC2(CC1)c1nc[nH]c1CCN2S(C)(=O)=O | 14.6%
Cn1ncc2c(NCCOc3ccc(F)cc3)nc(C3CCCC3)nc21 | -46.7%
Cc1cccnc1CNCC1(O)CCCN(Cc2ccc(F)cc2)C1=O (stereo not given) | 4.74%
O=S(=O)(c1ccccc1)N1CCN(CCn2ccnc2)CC1 | 2.08%
COc1ccc(OC)c(C2C3=C(COC3=O)Nc3[nH]nc(C)c32)c1 (stereo not given) | -22.3%
Cc1cnn(CC2CCCN2Cc2coc(-c3cccs3)n2)c1 (stereo not given) | 4.89%
Cc1noc(C(C)C)c1C(=O)NCc1cccc(N(C)C)c1 | 13.2%
CCn1c(C)nnc1CN(C)C1CCN(CCn2cccn2)C1 (stereo not given) | 12.1%
